In PubChem BioAssay (NCATS):
Several values for one entry are separate records, joined by “and”; a condition that tells them apart may be missing. Equal entries are not always repeated. Inconclusive results are not listed. Activity calls are given as the source filed them. Unless noted, calls come from the whole dose curve; as a rule, active = well fitted curve in either direction with a large enough effect (not every such curve was filed as active); inconclusive = small, poorly fitted or top-dose-only effect, or another doubt; inactive = flat fitted curve, though single readings scatter.

Columns and labels:
[1] = AP1 Signaling Pathway (AID 357);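 note: ME-180 reporter cells stimulated with EGF at its EC50 level; % is set by controls: 0 for no effect and ±100 for the full control effect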
Summary of the method: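 Read-out was the 460nm/530nm emission ratio (excitation 405nm) after CCF4 loading for 2.5 hours at room temperature. Cells carried an AP-1-driven beta-lactamase reporter, were stimulated with EC50 EGF plus compound for 5 hours, and AC50 values came from titrations.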

[2] = NFAT Signaling Pathway (AID 444);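 note: carbachol stimulus at about its EC50 of 1 µM final; % is set by controls: 0 for no effect and ±100 for the full control effect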
Summary of the method: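 Jurkat cells carrying an NFAT-driven β-lactamase reporter and co-transfected muscarinic M1 receptor were treated with compound plus carbachol (1 uM final, an EC50 level) for 5 h at 37 °C. CCF4 loading followed for 1 h at RT; 460/530 nm ratio gave %activity.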

[3] = Stat Signaling Pathway (AID 446); conditions: ME-180 SIE beta-lactamase reporter, IL-6 stimulated, 5 h; at 17.2 µM (top of the series);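 note: ME-180 cervical cancer cells given 40 pM IL-6 alongside compound; SIE-controlled beta-lactamase reporter measured as 460/530 nm FRET emission ratio; % is set by controls: 0 for no effect and ±100 for the full control effect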
Summary of the method: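 ME-180 cells carrying a SIE-driven beta-lactamase reporter are stimulated with 40 pM IL-6 for 5 h at 37C in the presence of compound. The 460/530 nm FRET substrate ratio is read after 2.5 h at RT. Data are normalised to 300 pM IL-6 and to 125 nM JAK inhibitor controls.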

[4] = target: Glucocorticoid receptor (Homo sapiens) (UniProt P04150); test: GR-GFP Redistribution (AID 450;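 active = compounds whose dose series gives a full or clear partial fitted curve of increased nuclear translocation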; note: potency is the fitted concentration of half-maximal effect); conditions: U2OS GR-GFP nuclear translocation, laser cytometry, 2 h
[5] = target: Glucocorticoid receptor (Homo sapiens) (UniProt P04150); test: GR-EFC Redistribution (AID 451; calls by dose curve; note: potency is the fitted concentration of half-maximal effect); conditions: CHO-K1 GR-EFC translocation, beta-gal luminescence, 2 h
Summary of the method: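 CHO-K1 cells stably expressing nuclear-localized β-gal enzyme acceptor and GR fused C-terminally to the enzyme donor fragment; ligand-driven nuclear translocation restores β-gal by complementation. Compounds titrated up to 46 uM final, 2 h at 37 °C; luminescence read.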

[6] = target: Mitogen-activated protein kinase 10 (Mus musculus) (UniProt Q61831); test: JNK3 AlphaScreen Assay (AID 530);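 note: kinase came from lysate of stimulated human HepG2 cells; signal reports phosphorylation of biotinylated GST-cJun 1-79 at Ser73 with 10 µM ATP; % is set by controls: 0 for no effect and ±100 for the full control effect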
Summary of the method: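 Inhibitors reduce antibody binding to phosphorylated biotin-cJun, lowering AlphaScreen luminescence. Lysates from HepG2 cells pre-activated by IL-1beta plus TNF-alpha supplied JNK3; compounds were titrated.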

[7] = Cell Viability - BJ (AID 421; calls by dose curve;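 note: potency is the fitted concentration of half-maximal effect; cells exposed to compound for 40 hours at 37 °C before readout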); conditions: BJ fibroblast viability, qHTS
Summary of the method: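 Normal human BJ foreskin fibroblasts, 1500/well in complete medium, treated 40 hr at 37 °C. Cellular ATP by CellTiter-Glo luminescence; normalized to DMSO and 100 uM tamoxifen, AC50 from Hill fit.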

[8] = Cell Viability - HepG2 (AID 433; calls by dose curve;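 note: potency is the fitted concentration of half-maximal effect; potency for ATP loss meaning cytotoxicity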); conditions: qHTS
Summary of the method: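 Read-out is luciferase-based quantitation of cellular ATP as a measure of viable HepG2 cells after 40 h treatment at 37 °C. Signal decrease is scaled between DMSO-only and 100 uM tamoxifen controls, with AC50 fitted by the Hill equation.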

[9] = Cell Viability - N2a (AID 540; active = well fitted curve in the direction sought with a large enough effect; an effect the other way counts as inactive or inconclusive;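 note: plate controls were DMSO alone for no effect and tamoxifen control for full effect; nearly all actives have a fitted effect of over 45% in size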); conditions: N2a mouse neuroblastoma cell viability; activity change, negative = cytotoxicity: at 92.2 µM (top of the series)
Summary of the method: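 Luminescent ATP signal (CellTiter-Glo, 20 min at room temperature) served as the viability read-out after N2a cells were treated with compounds for 40 hours at 37 °C. Concentration-response data were fitted to the Hill equation for AC50.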

[10] = Cell Viability - HUV-EC-C (AID 542; active = well fitted curve in the direction sought with a large enough effect; an effect the other way counts as inactive or inconclusive; note: % is set by controls: 0 for no effect and ±100 for the full control effect; nearly all actives have a fitted effect of over 35% in size)
Summary of the method: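 qHTS cytotoxicity: HUV-EC-C, 1000 cells/well, 5 hr settle, compound 40 hr 37 °C, CellTiter-Glo, luminescence. AC50 via Hill equation.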

[11] = Cell Viability - SH-SY5Y (AID 544; active = well fitted curve in the direction sought with a large enough effect; an effect the other way counts as inactive or inconclusive; note: nearly all actives have a fitted effect of over 55% in size; note: potency is the fitted concentration of half-maximal effect;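 for viability change, negative = cytotoxic: 0% = DMSO alone and -100% = 100 µM tamoxifen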); conditions: SH-SY5Y neuroblastoma cell viability; viability change, negative = cytotoxic: at 92.2 µM (top of the series)
Summary of the method: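 Luminescent ATP read-out (CellTiter-Glo) measures loss of viable SH-SY5Y neuroblastoma cells after 40 hr compound exposure at 37 °C. AC50 values derive from standard Hill modelling of qHTS concentration-response data.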

[12] = Cell Viability - Mesenchymal (AID 546; active = well fitted curve in the direction sought with a large enough effect; an effect the other way counts as inactive or inconclusive;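 note: cells exposed to compound for 40 hours before reading; 0% = DMSO only and -100% = 100 µM tamoxifen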); conditions: mesenchymal cells viability, qHTS; activity change, negative = cytotoxicity: at 91.7 µM (top of the series)
Summary of the method: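 Normal human renal glomerulus-derived kidney mesenchymal cells, 1000 per well in complete medium, were treated with compounds for 40 hr at 37 °C. Viability was read as intracellular ATP by CellTiter-Glo luminescence; AC50 values came from Hill-equation fits of qHTS concentration-response data.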

[13] = Cell Viability - Jurkat (AID 426;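 active = dose-dependent loss of cell ATP signal giving a full or clear fitted curve, ranked by lower potency value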; note: potency is the fitted concentration of half-maximal effect); conditions: qHTS
Summary of the method: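 qHTS, 1536-well; Jurkat E6-1, 5000 cells/well, complete medium; cpd 40 hr, 37 °C; CellTiter-Glo 20 min RT; luminescence. AC50 by Hill fit.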

[14] = Cell Viability - Hek293 (AID 427;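 active = compounds whose dose-response curve shows a full or clear partial loss of cell viability, called from curve shape rather than a numeric limit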;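 note: potency is the fitted concentration of half-maximal effect; cells exposed to compound for 40 hours at 37 °C before reading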); conditions: qHTS
Summary of the method: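 HEK293 cells in complete medium were exposed to compound for 40 hr at 37 °C, then cellular ATP was read by CellTiter-Glo luminescence. Data were normalized to DMSO (basal) and 100 uM tamoxifen (100% inhibition), and AC50 came from Hill fits.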

[15] = Cell Viability - MRC5 (AID 434; calls by dose curve;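 note: potency is the fitted concentration of half-maximal effect; potency reflects cytotoxicity seen as loss of intracellular ATP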); conditions: MRC5 lung fibroblast viability, qHTS
Summary of the method: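 MRC5 normal human lung fibroblasts (1500/well) were treated with compounds for 40 hr at 37 °C in complete medium, and viable cells were measured as intracellular ATP by CellTiter-Glo luminescence. AC50 came from Hill fits, normalized to DMSO and 100 uM tamoxifen.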

[16] = Cell Viability - SK-N-SH (AID 435; calls by dose curve;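 note: potency is the fitted concentration of half-maximal effect; compound exposure lasted 40 h at 37 °C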); conditions: SK-N-SH neuroblastoma cell viability qHTS
Summary of the method: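 Luminescent ATP signal served as the viability read-out after 40 hours of compound treatment of human neuroblastoma SK-N-SH cells. Concentration-response data, scaled between DMSO and 100 uM tamoxifen, gave AC50 values by standard Hill modeling.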

[17] = Cell Viability - H-4-II-E (AID 543; active = well fitted curve in the direction sought with a large enough effect; an effect the other way counts as inactive or inconclusive; note: % is set by controls: 0 for no effect and ±100 for the full control effect; nearly all actives have a fitted effect of over 35% in size)
Summary of the method: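 Luminescent ATP signal (CellTiter-Glo) served as the viability read-out, with cytotoxicity seen as a concentration-dependent ATP drop. Cells were treated for 40 hours in complete medium. AC50 values derive from Hill-equation modelling.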

[18] = Cell Viability - Renal Proximal Tubule (AID 545; active = well fitted curve in the direction sought with a large enough effect; an effect the other way counts as inactive or inconclusive;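 note: 0% = DMSO only and -100% = 100 µM tamoxifen; nearly all actives have a fitted effect of over 40% in size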); conditions: renal proximal tubule cells viability, primary cells of rat origin; activity change, negative = cytotoxicity: at 91.7 µM (top of the series)
Summary of the method: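 Luminescent ATP signal (CellTiter-Glo) served as the viability read-out after 40 hr compound exposure of freshly isolated rat proximal tubule cells at 37 °C. Concentration-dependent ATP loss was fitted with the Hill equation to give AC50.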

[19] = target: Cytochrome P450 1A2 (Homo sapiens) (UniProt P05177); test: p450-cyp1a2 (AID 410; calls by dose curve; note: potency is the fitted concentration of half-maximal effect)
Summary of the method: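 Luminescent readout of luciferin formed from Luciferin-ME by human CYP1A2; data normalized against complete inhibition by 57 uM furafylline. Enzyme 20nM, substrate 100uM at Km, 100mM KPO4 buffer, 60 min reaction at room temperature.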

Sequence of Cytochrome P450 1A2 (Homo sapiens) (P05177 whole entry, looked up): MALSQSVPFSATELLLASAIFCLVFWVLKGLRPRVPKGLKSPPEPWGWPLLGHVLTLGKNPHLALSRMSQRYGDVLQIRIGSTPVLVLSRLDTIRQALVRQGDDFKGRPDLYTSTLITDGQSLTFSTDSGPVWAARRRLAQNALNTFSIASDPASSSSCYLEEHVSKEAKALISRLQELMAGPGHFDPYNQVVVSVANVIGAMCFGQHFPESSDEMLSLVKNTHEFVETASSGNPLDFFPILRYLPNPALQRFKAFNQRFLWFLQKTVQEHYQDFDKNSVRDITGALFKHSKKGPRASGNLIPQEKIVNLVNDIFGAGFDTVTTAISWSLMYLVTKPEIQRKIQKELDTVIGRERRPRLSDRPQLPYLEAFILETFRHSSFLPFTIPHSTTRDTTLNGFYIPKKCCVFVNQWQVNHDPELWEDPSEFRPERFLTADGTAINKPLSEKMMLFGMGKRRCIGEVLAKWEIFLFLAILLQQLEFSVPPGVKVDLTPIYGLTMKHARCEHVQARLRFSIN
Sequence of Glucocorticoid receptor (Homo sapiens) (P04150 whole entry, looked up, the tested form may be a part): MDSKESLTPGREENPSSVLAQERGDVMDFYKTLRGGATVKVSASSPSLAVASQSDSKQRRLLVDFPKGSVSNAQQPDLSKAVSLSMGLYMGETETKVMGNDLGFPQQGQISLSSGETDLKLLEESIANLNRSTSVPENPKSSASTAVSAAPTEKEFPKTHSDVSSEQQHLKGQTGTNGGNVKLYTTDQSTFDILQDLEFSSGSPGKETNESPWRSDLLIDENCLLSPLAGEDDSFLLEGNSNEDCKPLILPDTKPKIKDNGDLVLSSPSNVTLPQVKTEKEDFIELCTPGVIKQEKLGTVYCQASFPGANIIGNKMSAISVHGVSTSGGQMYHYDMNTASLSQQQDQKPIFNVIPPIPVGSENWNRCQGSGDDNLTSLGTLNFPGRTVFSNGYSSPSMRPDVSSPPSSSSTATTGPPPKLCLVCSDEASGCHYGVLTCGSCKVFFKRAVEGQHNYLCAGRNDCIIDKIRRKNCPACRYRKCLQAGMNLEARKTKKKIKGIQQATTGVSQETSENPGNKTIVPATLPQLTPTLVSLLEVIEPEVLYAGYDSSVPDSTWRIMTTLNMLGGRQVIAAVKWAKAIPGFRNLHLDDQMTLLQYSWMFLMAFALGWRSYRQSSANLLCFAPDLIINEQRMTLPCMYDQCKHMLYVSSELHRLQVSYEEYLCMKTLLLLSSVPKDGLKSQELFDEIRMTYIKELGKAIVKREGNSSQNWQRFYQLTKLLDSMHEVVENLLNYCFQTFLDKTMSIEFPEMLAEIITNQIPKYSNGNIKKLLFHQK

COc1ccc2c3c1OC1C[C@@H](O)C=C[C@@]31CCN(C)C2 (stereo partly specified)
inactive: outcome [1] | outcome [2] | activity, negative = inhibition [3] 12.6% | Potency [4] > 20.6 µM | Potency [5] > 20.6 µM | outcome [6]

O=c1cc(-c2ccc(O)cc2)oc2cc(O)cc(O)c12
inactive: Potency [7] > 92 µM | Potency [8] > 92 µM | Potency [4] > 46 µM and > 20.6 µM | Potency [5] > 46 µM and > 20.6 µM | Potency [9] | Potency [10] | Potency [12]
active: activity, negative = inhibition [3] -101% | Potency [11] 25.1 µM

O=C(O)Cc1cccc2ccccc12
inactive: Potency [7] > 92 µM | Potency [13] > 92 µM | Potency [14] > 92 µM | Potency [8] > 92 µM | Potency [15] > 92 µM | Potency [16] > 92 µM | outcome [6] | Potency [9] | Potency [10] | Potency [17] | Potency [11] | Potency [18] | Potency [12]

CC(C)(C)c1ccc(C(O)CCCN2CCC(C(O)(c3ccccc3)c3ccccc3)CC2)cc1 (stereo unspecified)
inactive: outcome [1] | outcome [2] | activity, negative = inhibition [3] -1.77% | Potency [4] > 20.6 µM

O=C1C[C@@H](c2ccc(O)cc2)Oc2cc(O)cc(O)c21
inactive: outcome [1] | outcome [2] | activity, negative = inhibition [3] 0.762% | Potency [4] > 20.6 µM and > 46 µM | Potency [5] > 20.6 µM and > 46 µM | outcome [6]

O=C(O)c1cc(-c2ccccc2)nc2ccccc12
inactive: outcome [1] | outcome [2] | activity, negative = inhibition [3] -0.648% | Potency [4] > 20.6 µM

COc1ccc(Cc2nccc3cc(OC)c(OC)cc23)cc1OC
active: Potency [19] 25.1 µM and 10 µM and 31.6 µM
inactive: outcome [6]

COc1cccc(-c2cc(=O)c3ccccc3o2)c1N
active: Potency [19] 3.16 µM and 200 nM
inactive: outcome [2] | Potency [4] > 46 µM | Potency [5] > 46 µM | outcome [6]

Nc1ncnc2c1ncn2[C@@H]1O[C@@H](CO)[C@H](O)[C@H]1O
inactive: outcome [1] | outcome [2] | activity, negative = inhibition [3] -10% | Potency [4] > 20.6 µM | Potency [5] > 20.6 µM | outcome [6]

CC(C)[C@H](CO)Nc1nc(Nc2ccc(C(=O)O)c(Cl)c2)c2ncn(C(C)C)c2n1
inactive: Potency [19] | Potency [4] > 46 µM | Potency [5] > 46 µM | outcome [6]

O=c1cc(-c2ccccc2)oc2cc(O)cc(O)c12
inactive: Potency [4] > 20.6 µM | Potency [5] > 20.6 µM

CC(=O)N[C@@H](CS)C(=O)O
inactive: outcome [1] | outcome [2] | activity, negative = inhibition [3] 3.22% | Potency [4] > 20.6 µM

CC[C@]1(O)C[C@@H]2CN(CCc3c([nH]c4ccccc34)[C@@](C(=O)OC)(c3cc4c(cc3OC)N(C)[C@H]3[C@@](O)(C(=O)OC)[C@H](OC(C)=O)[C@]5(CC)C=CCN6CC[C@]43[C@@H]65)C2)C1
inactive: outcome [1] | activity, negative = inhibition [3] -9.58% | Potency [4] > 20.6 µM

COc1ccc(-c2coc3cc(O)ccc3c2=O)cc1
active: Potency [19] 631 nM
inactive: Potency [4] > 46 µM | Potency [5] > 46 µM | outcome [6]

CC1(C)CCC2=C(O1)c1ccccc1C(=O)C2=O
active: Potency [19] 3980 nM
inactive: Potency [4] > 46 µM | Potency [5] > 46 µM | outcome [6]

CCn1cc(C(=O)O)c(=O)c2ccc(C)nc21
inactive: Potency [7] > 92 µM | Potency [13] > 92 µM | Potency [14] > 92 µM | Potency [8] > 92 µM | Potency [15] > 92 µM | Potency [16] > 92 µM | Potency [9] | Potency [10] | Potency [17] | Potency [11] | Potency [18] | Potency [12]

CN(C)CCC(c1ccccc1)c1ccccn1 (stereo unspecified)
inactive: Potency [7] > 92 µM | Potency [13] > 92 µM | Potency [14] > 92 µM | Potency [8] > 92 µM | Potency [15] > 92 µM | Potency [16] > 92 µM | outcome [6] | Potency [9] | Potency [10] | Potency [17] | Potency [11] | Potency [18] | Potency [12]
